Screening results (PubChem BioAssay)
Shown are actives, neighbours in structure and some others; about 0.95% of the full set was active somewhere.
PrPC TRFRET: inhibitors of human cell surface prion protein PrPC | TR-FRET read-out | inhibition, % at 13.8 µM | P04156 | 370,000 compounds, 0.43% hits; in the data active means inhibition above about 24%
ugtP null kill: growth inhibition of S. aureus ugtP deletion strain. growth inhibition, % (concentration not given with the values). 330,000 compounds, 0.54% hits. S. aureus RN4220 ugtP deletion, OD600 growth, 16 h. AID 1259309; in the data active means growth inhibition above about 68%
RN4220 kill: S. aureus RN4220 growth inhibition; OD600, 16 h; inhibition, % (test concentration not listed); 330,000 compounds, 0.33% hits; in the data active means inhibition above about 85%
BJeLR viability: kills HRASV12-expressing BJeLR cells; BJeLR (HRASV12) viability, CellTiter-Glo ATP luminescence, 48 h; inhibition, % (concentration not given with the values); 300,000 compounds, 0.17% hits; AID 1554; in the data active means inhibition above about 50%
PrPC confirm: cell surface PrPC inhibition, TR-FRET confirmation; shares compounds with PrPC TRFRET; inhibition, % at 13.8 µM; 1,500 compounds, 65% hits; AID 743200; cell surface PrPC level; in the data active means inhibition above about 25%
LD9 tox: LD9 cell cytotoxicity, PrPc inhibitor counter-screen | shares compounds with PrPC TRFRET | LD9 cells cytotoxicity, luminescence viability | inhibition, % at 13.8 µM | 1,500 compounds, 29% hits | AID 743201; in the data active means inhibition above about 9.5%
Each line names hits and unclear results; the compound was inactive in the other large screens (follow-up assays come after a bar, where shown).

CN(c1ccc(Cl)cc1)c1cc(=O)n(C)c2ccccc12	PrPC TRFRET 24.6 | PrPC confirm inactive | LD9 tox inactive
Oc1ccc2ccc3[nH]cnc3c2c1	PrPC TRFRET 32.5 (no result: ugtP null kill, RN4220 kill) | PrPC confirm inactive | LD9 tox inactive
COc1cccc(NC(=O)NC2CCCCN(Cc3ccc(C)cc3)C2=O)c1 (configuration not stated)	PrPC TRFRET 25.0 (no result: ugtP null kill, RN4220 kill, BJeLR viability) | PrPC confirm inactive | LD9 tox inactive
CC(C)c1cc(C(=O)NN=Cc2ccoc2)cs1	none (no result: PrPC TRFRET, BJeLR viability)
COc1ccccc1OCCOc1ccccc1C=Nn1cnnc1	none (no result: PrPC TRFRET, BJeLR viability)
COc1ccc(C(=O)Nc2ccccc2C(=O)NC(Cc2ccc(O)cc2)C(=O)NNC(=O)c2ccc(C)cc2)cc1 (configuration not stated)	PrPC TRFRET 83 | PrPC confirm inactive | LD9 tox inactive
COc1ccc(NC(=O)c2sc(=O)n(Cc3ccc(F)c(Cl)c3)c2C)cc1OC	PrPC TRFRET 29.6 (no result: ugtP null kill, RN4220 kill, BJeLR viability) | PrPC confirm inactive | LD9 tox inactive
CN(C)CCOc1ccc(C(=C(CCCl)c2ccccc2)c2ccccc2)cc1	none (no result: PrPC TRFRET, BJeLR viability)
N#C/C(=N\Nc1ccc([N+](=O)[O-])cc1)C(N)=S	none (no result: ugtP null kill, RN4220 kill)
COc1ccc(C(=O)Nc2nc3c(s2)CCCC3)cc1S(=O)(=O)N1CCCc2ccccc21	PrPC TRFRET 28 | PrPC confirm inactive | LD9 tox inactive
Cc1cccc(C(O)c2ncc(-c3ccc(Cl)cc3)[nH]2)c1C (configuration not stated)	none (no result: ugtP null kill, RN4220 kill, BJeLR viability)
Cc1ccccc1NC1=NCC(c2ccc([N+](=O)[O-])cc2)S1 (configuration not stated)	PrPC TRFRET 45.7 | PrPC confirm 44.1 | LD9 tox inactive
Cc1c(C(=O)O)oc2c3c(ccc12)OCCO3	PrPC TRFRET 26.2 | PrPC confirm 30.7 | LD9 tox inactive
C(=N\Nc1nc2ccccc2[nH]1)/c1c[nH]c2ccccc12	PrPC TRFRET 33 (no result: ugtP null kill, RN4220 kill) | PrPC confirm inactive | LD9 tox inactive
O=C(Nc1ccc(Cl)c(Cl)c1)N1CCCCCC1	none
COc1ccc(C(=NNc2ncnc3ccccc23)C(=O)O)cc1	none (no result: PrPC TRFRET, BJeLR viability)
Oc1ccc(Br)cc1C=Nn1c(C2CCCCC2)n[nH]c1=S	none (no result: PrPC TRFRET, BJeLR viability)
COc1ccc(C(=O)NCCSc2ccc(C)cc2)cc1	PrPC TRFRET 57.0 | PrPC confirm inactive | LD9 tox inactive
O=C(CNC(=O)c1ccccn1)NN=Cc1ccc2c(c1)OCO2	none (no result: PrPC TRFRET, BJeLR viability)
Cc1ccc(C=NNc2nc(C(C)(C)C)cs2)o1	none (no result: PrPC TRFRET, BJeLR viability)
COC(=O)C1=C(C(=O)OC)C2OC1c1cc3ccccc3cc12	PrPC TRFRET 45.0 (no result: ugtP null kill, RN4220 kill, BJeLR viability) | PrPC confirm inactive | LD9 tox 98.3
Cc1[nH]c2ccccc2c1/C=N/Nc1nc2ccccc2[nH]1	PrPC TRFRET 30 (no result: ugtP null kill, RN4220 kill) | PrPC confirm inactive | LD9 tox 12
CCOC(=O)c1c(NC(=O)COc2ncnc3ccccc23)sc(C(C)=O)c1C	PrPC TRFRET 28.8 | PrPC confirm 36.1 | LD9 tox inactive
CCOc1ccc(-n2nc3c(=S)[nH]nc(C)c3c2C)cc1	PrPC TRFRET 92 | PrPC confirm 125 | LD9 tox inactive
CCN(CC)C(=O)CSc1ncnc2sc(C)c(C)c12	none (no result: ugtP null kill, RN4220 kill)
Cc1cc(C(=O)NNc2ccc(Cl)cc2)no1	PrPC TRFRET 30.9 (no result: ugtP null kill, RN4220 kill) | PrPC confirm 33.2 | LD9 tox inactive
CCc1c(C)nc(N)nc1N1N=C1SCC(N)=O	PrPC TRFRET 26.0 | PrPC confirm 25.5 | LD9 tox inactive
C[C@@H]1C[C@H]2O[C@@H]2/C=C\C=C\C(=O)Cc2cc(O)cc(O)c2C(=O)O1	PrPC TRFRET 81.2 (no result: ugtP null kill, RN4220 kill, BJeLR viability) | PrPC confirm 47.7 | LD9 tox 61.2
COc1ccc(C[C@H]2NC[C@H](O)[C@H]2OC(C)=O)cc1	PrPC TRFRET 89, BJeLR viability 82 (no result: ugtP null kill, RN4220 kill) | PrPC confirm 102 | LD9 tox 47
CCOP(=O)(C(C#N)=C(C)O)c1ccccc1 (configuration not stated)	none (no result: PrPC TRFRET, BJeLR viability)
NC(=NN=Cc1ccc(Br)o1)c1nonc1N	none (no result: PrPC TRFRET, BJeLR viability)
CC(=O)c1ccc(OCc2cc(C(=O)N(C)Cc3nc4c(C)cccc4[nH]3)no2)cc1	PrPC TRFRET 27 | PrPC confirm 26 | LD9 tox inactive
Nc1nnn(CC(=O)NN=Cc2ccc(O)cc2)n1	none (no result: PrPC TRFRET, BJeLR viability)
O=c1oc2ccccc2c(O)c1[C@H]1c2ccc(O)cc2Oc2c1c(=O)oc1ccccc21	PrPC TRFRET 41.5 | PrPC confirm 56.6 | LD9 tox inactive
CC(=NNC(=O)CSc1nc2ccccc2n1C)c1ccc(O)cc1	none (no result: PrPC TRFRET, BJeLR viability)
c1ccc2cc(Cn3ccc4ccc(-c5ccc6cc[nH]c6c5)cc43)ccc2c1	none (no result: ugtP null kill, RN4220 kill, BJeLR viability)
O=C(CSc1ccc([N+](=O)[O-])cn1)Nc1ccc2c(c1)OCCO2	PrPC TRFRET 41 | PrPC confirm inactive | LD9 tox inactive
Cc1ccc(C=NNC(=O)CC(=O)NCc2cccnc2)cc1	none (no result: PrPC TRFRET, BJeLR viability)
CN1CCc2cc3c(c4c2C1C(O)c1ccccc1-4)OCO3 (configuration not stated)	none (no result: PrPC TRFRET, BJeLR viability)
O=C(OCc1ccccc1)N1CCC2CC1c1ccc(N3CCN(Cc4ccccc4)CC3)cc12 (configuration not stated)	none (no result: ugtP null kill, RN4220 kill, BJeLR viability)
O=C(CSc1ncccn1)NN=Cc1cccc(OC2CSC2)c1	none (no result: PrPC TRFRET, BJeLR viability)
Cc1ccc(NC(=O)CCC(=O)N/N=C/c2ccc([N+](=O)[O-])o2)cc1C	none (no result: ugtP null kill, RN4220 kill)
CCOc1ccc(-c2cc(C(=O)NCCCn3ccnc3)c3cc(Br)ccc3n2)cc1	PrPC TRFRET 25 (no result: ugtP null kill, RN4220 kill) | PrPC confirm 82 | LD9 tox inactive
CCn1cc(Cl)c(C(=O)Nc2ccccc2C(N)=O)n1	PrPC TRFRET 54.2 | PrPC confirm inactive | LD9 tox inactive
Cc1cccc(C)c1OCC(=O)NN=Cc1cccn1C	none (no result: PrPC TRFRET, BJeLR viability)
COc1cccc2sc3cc(NCCCN4CCOCC4)ccc3c(=O)c12	PrPC TRFRET 72.1 (no result: BJeLR viability) | PrPC confirm 94.7 | LD9 tox inactive
Cc1sc2ncnc(SCC(=O)Nc3ncccc3O)c2c1C	PrPC TRFRET 27.1 (no result: BJeLR viability) | PrPC confirm 31.9 | LD9 tox inactive
CN(C(=O)COc1cc(=O)n(C)c2ccccc12)c1ccc(Cl)cc1	none (no result: ugtP null kill, RN4220 kill)
Cc1cccc2cc(C#N)c(SCC(=O)N3CC(=O)Nc4ccccc43)nc12	PrPC TRFRET 29.0, BJeLR viability 53.9 | PrPC confirm 70.5 | LD9 tox 15.6
CN(N=Cc1cccnc1)C1=NS(=O)(=O)c2ccccc21	none (no result: PrPC TRFRET, BJeLR viability)
ON=CC1=C(Cl)c2ccccc2CC1	none (no result: PrPC TRFRET, BJeLR viability)
O=C(NN=Cc1ccc(F)cc1)c1sccc1OCc1ccc(F)cc1	none (no result: PrPC TRFRET, BJeLR viability)
CCOC(=O)c1c(C)n(-c2ccccc2)c2ccc(O)cc12	PrPC TRFRET 27.5 | PrPC confirm inactive | LD9 tox inactive
